Screening results: PubChem, several laboratories
aDG glyco act: increases alpha dystroglycan glycosylation. AID 624168. Pro5-aDG cells, alpha-DG glycosylation AlphaScreen (IIH6); 0% Pro5, 100% B10-LARGE cell signal. 360,000 tested, 0.22% active. activation, % at 10 µM;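 active = activation of at least 8% versus controls, or a plate z-score of at least 8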;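 note: Pro5 are CHO cells carrying HIG-tagged alpha-DG that lacks glycosylation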
MPTP block: permeability transition pore inhibition; isolated mouse mitochondria, Ca2+ swelling absorbance, 30 min; inhibition, % at 10 µM; 360,000 tested, 1.4% active; AID 602449;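 active = inhibition of 50% or more, scaled per plate between neutral and stimulator controls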;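 note: 0% = DMSO wells given calcium and 100% = 1 mM EGTA wells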
H9c2 protect: myocardial damage modulation in H9c2 cells; AID 588492; H9c2 cardiomyocytes, H2O2 injury protection, ATPLite, 2 h; protection from H2O2 cell death, % at 20 µM; 360,000 tested, 0.63% active;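 active = compounds giving at least 50% protection of heart cells from peroxide-induced death in the single-dose screen, raw or plate-pattern-corrected value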;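 note: 0% = DMSO wells with peroxide and 100% = DMSO wells without peroxide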
SUMO Mot1 rescue: blocks SUMOylation pathway, rescuing yeast Mot1-301 growth. S. cerevisiae Mot1-301 growth rescue, ATP luminescence, 38.5C; percent above DMSO median, 100 means doubled. growth rescue, % at 18.8 µM. 320,000 tested, 1% active. AID 2716;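 active = every valid replicate shows activation above 250% relative to neutral control wells; inactive = the rest, any valid replicate at or below 250%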;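 note: OY570 slx delta 5 strain wells were the positive control but not used for scaling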
Yeast superoxide: lowers age-related superoxide in aged yeast cells | superoxide response (% of plate mean), % at 10 µM | 330,000 tested, 0.18% active | AID 2690 | S. cerevisiae aged cells, superoxide DHE fluorescence; active compounds read low;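 active = superoxide response under a set limit, about three screen SD below normal, cut at about 65% in these data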;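 note: yeast aged for seven days with compound at 30 °C before DHE staining; 100% = average MFI of all compound-treated wells on the plate with controls excluded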
FAS TE block: blocks the thioesterase domain of human fatty acid synthase. inhibition, % at 15 µM. 360,000 tested, 0.67% active. P49327. recombinant FAS-TE, OMFH fluorogenic substrate, fluorescence endpoint;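 active = compounds whose normalised, plate-corrected inhibition of enzyme fluorescence in the single-dose primary screen is 50% or more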;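 note: 0% = DMSO with enzyme and 100% = substrate without enzyme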
Target sequence (P49327 whole entry, looked up, the tested form may be a part): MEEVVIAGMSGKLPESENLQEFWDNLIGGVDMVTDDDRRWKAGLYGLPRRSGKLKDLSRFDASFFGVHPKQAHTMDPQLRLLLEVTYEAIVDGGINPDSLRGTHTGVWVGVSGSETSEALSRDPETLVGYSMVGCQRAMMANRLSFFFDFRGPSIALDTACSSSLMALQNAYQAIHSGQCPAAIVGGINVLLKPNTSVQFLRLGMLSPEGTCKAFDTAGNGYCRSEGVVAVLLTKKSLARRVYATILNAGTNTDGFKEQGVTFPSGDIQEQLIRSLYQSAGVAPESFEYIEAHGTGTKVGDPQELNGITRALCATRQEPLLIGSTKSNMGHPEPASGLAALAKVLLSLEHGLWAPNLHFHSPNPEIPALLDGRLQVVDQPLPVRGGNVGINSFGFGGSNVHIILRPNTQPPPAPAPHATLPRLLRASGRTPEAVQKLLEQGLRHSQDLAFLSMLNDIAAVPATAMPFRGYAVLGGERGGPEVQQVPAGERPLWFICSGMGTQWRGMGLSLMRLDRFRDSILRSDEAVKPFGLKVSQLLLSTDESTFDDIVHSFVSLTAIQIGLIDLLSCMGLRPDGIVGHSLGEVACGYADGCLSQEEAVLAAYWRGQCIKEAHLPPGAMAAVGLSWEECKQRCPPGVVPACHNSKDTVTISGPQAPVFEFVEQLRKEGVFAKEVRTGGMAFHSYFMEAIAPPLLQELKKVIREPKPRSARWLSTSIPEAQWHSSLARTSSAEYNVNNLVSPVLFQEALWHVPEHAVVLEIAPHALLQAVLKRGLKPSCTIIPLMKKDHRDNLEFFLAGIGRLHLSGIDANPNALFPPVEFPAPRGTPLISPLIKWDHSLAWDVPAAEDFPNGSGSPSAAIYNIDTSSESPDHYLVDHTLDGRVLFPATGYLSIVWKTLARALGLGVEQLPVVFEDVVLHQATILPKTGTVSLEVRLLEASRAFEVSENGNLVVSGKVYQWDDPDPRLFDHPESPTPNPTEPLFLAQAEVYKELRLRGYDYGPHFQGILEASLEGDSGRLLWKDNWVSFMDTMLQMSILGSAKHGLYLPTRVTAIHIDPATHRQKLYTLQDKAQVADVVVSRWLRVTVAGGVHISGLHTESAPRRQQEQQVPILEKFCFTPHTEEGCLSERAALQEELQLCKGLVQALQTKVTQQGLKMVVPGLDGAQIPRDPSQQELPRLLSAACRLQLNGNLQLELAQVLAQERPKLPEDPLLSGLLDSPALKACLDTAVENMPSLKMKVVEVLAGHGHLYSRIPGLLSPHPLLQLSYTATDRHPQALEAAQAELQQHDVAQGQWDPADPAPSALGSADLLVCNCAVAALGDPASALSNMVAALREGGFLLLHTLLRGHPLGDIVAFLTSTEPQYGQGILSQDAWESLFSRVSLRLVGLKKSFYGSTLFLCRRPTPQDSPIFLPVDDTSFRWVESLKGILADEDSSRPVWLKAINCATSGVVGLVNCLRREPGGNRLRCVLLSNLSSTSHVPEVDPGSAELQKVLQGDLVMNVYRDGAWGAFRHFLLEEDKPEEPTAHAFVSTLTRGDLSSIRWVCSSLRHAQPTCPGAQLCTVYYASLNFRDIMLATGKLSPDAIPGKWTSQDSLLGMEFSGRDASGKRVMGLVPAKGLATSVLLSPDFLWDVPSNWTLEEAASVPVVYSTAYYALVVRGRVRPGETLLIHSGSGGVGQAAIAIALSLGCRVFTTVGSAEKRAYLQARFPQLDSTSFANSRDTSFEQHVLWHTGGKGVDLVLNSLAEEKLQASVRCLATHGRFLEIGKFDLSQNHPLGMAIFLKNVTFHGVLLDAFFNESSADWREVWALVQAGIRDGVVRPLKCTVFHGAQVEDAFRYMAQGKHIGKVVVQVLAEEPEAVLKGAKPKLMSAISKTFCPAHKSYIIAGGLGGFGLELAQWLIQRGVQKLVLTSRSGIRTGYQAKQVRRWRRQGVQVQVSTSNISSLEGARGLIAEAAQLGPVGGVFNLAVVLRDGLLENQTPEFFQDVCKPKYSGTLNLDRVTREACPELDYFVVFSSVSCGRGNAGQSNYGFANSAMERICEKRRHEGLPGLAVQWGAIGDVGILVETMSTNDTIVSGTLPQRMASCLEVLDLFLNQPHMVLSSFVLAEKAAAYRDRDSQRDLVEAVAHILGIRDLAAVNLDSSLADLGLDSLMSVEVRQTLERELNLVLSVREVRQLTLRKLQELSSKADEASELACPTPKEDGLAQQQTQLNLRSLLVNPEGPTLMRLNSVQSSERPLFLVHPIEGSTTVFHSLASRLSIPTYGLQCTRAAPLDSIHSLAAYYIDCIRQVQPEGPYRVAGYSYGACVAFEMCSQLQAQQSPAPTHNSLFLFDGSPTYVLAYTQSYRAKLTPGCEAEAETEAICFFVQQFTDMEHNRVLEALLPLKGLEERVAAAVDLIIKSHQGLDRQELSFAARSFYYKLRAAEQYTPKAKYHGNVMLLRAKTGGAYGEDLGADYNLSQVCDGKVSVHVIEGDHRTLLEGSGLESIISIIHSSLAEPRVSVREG
Yeast Mot1 SUMO: inhibits SUMO pathway, affecting Mot1-301 yeast growth; shares compounds with SUMO Mot1 rescue; S. cerevisiae Mot1-301 galactose growth, ATP luminescence, 24 h; -100 = growth of slx-deleted rescue strain; growth activity, percent, % at 42 µM; 2,300 tested, under 10 active; AID 493004;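 active = Signal drops as the depositor expects, and the fitted half-maximal dose is no more than ten times the top valid tested dose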;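 note: more negative values mean stronger growth rescue toward the control strain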
* = called active by the depositor; x = no result given; + = active, no number. Hits are enriched below; roughly 3.8% of the tested compounds scored in any of these assays.

SMILES | aDG glyco act | MPTP block | H9c2 protect | SUMO Mot1 rescue | Yeast superoxide | FAS TE block | Yeast Mot1 SUMO
COc1ccccc1C(=O)NCCNc1ccc([N+](=O)[O-])cc1Cl | 0 | 1 | 4 | 456* | 105 | 22 | -1
CC1(C)CC(=O)C2=C(C1)OC(N)=C(C#N)C21C(=O)N(CN2CCOCC2)c2ccccc21 (stereo not given) | 0 | -4 | -3 | 457* | 98 | -8 | 0
COc1ccccc1NC(=O)Nc1ccc(Cl)c(S(=O)(=O)Nc2ccccc2OC)c1 | 0 | -3 | 5 | 390* | 111 | 4 | 0
CCc1ccc2[nH]c(=O)c(C(c3nnnn3Cc3ccccc3)N3CCOCC3)cc2c1 (stereo not given) | 0 | 2 | 4 | 478* | 104 | -4 | 0
COc1cccc(CN(C)C(=O)c2cc(S(=O)(=O)NC3CCCCC3)ccc2C)c1 | 0 | -2 | -4 | -14 | 91 | 5 | x
CC(C)Cn1c(N)c(C(=O)COC(=O)CCc2nc3ccccc3s2)c(=O)n(C)c1=O | 2 | 5 | -16 | -4 | 112 | 8 | x
COc1ccc2c(c1)[C@H]1[C@H](CO2)[C@H](c2ccccc2)[C@]2(C)C(=O)Nc3ccc(C)cc3C(=O)N12 | 0 | 1 | -2 | 598* | 107 | 44 | -1
Oc1cccc2ccc(/C=C/c3ccccc3Br)nc12 | 0 | -1 | 22 | 528* | 109 | 15 | 0
CC(O)CNc1nc2c(c(=O)n(C)c(=O)n2C)n1C/C=C/c1ccccc1 (stereo not given) | 0 | 0 | 30 | -7 | 95 | -2 | x
COc1ccc(CN2C(=O)c3c(c(C)n(C)c3C)C2C(=O)NC2CCC(C)CC2)cc1 (stereo not given) | 1 | 0 | 7 | 697* | 94 | 6 | -1
CSc1ccccc1-c1nc(-c2ccncc2)no1 | 0 | 0 | -5 | 718* | 108 | 6 | 0
Cc1ccnc(NC(=O)c2ccc(Br)s2)c1 | 0 | -1 | -14 | 618* | 87 | -2 | -2
O=C(OCc1ccccc1)c1cccc(-c2nnn(Cc3ccccc3)n2)c1 | 0 | 0 | -8 | 391* | 114 | 26 | 0
Cc1ccc2c(c1)C(=O)N1[C@H]3c4ccccc4OC[C@@H]3[C@H](c3ccccc3)[C@]1(C)C(=O)N2 | 0 | 0 | -8 | + | 84 | 71* | 0
O=C(NCC1CCCO1)/C(=C\c1ccc(Cl)cc1)NC(=O)c1ccccc1 (stereo not given) | 0 | -3 | 15 | -2 | 98 | -9 | x
CC(C)CC(c1nnnn1C1CCCCC1)N1CCN(C(=O)c2ccco2)CC1 (stereo not given) | 0 | -1 | 2 | 706* | 98 | -3 | 0
O=C(Nc1cccc(N=Cc2cc(Br)cc(Br)c2O)c1)c1ccco1 | 0 | 24 | 51* | 766* | 76 | 3 | -1
COc1ccc(/C=N\NC(=O)c2cc(OCC(F)(F)F)ccc2OCC(F)(F)F)cc1 | 0 | -2 | -11 | 797* | 110 | -1 | 0
Cc1c(C)c2c(c(C)c1O)CCC(C)(C(=O)O)O2 (stereo not given) | 0 | 0 | 1 | 548* | 101 | -4 | 0
CC(NC(=O)C1CCN(C(=O)Nc2ccccc2)CC1)c1ccc(Cl)cc1 (stereo not given) | 1 | -3 | 4 | -10 | 90 | -2 | x
CCCCn1c(N)c(N(CC(C)C)C(=O)c2cc(-c3ccc(F)cc3)nc3ccccc23)c(=O)[nH]c1=O | 0 | 0 | 7 | 491* | 77 | 0 | 0
O=C(O)CCc1ccc(-c2ccc(F)cc2)n1CC(=O)O | 0 | -1 | 12 | 125 | 102 | -6 | x
N#CC1=C(N)NC(SCc2ccc(Cl)cc2)=C(C#N)C12CCCCC2 | 0 | 16 | -36 | x | 113 | 26 | x
O=S(=O)(Cc1ccccc1)N1CCN(c2ccccc2)CC1 | 0 | -1 | -5 | 583* | 96 | -5 | 0
Cc1cc2nc(CCl)cc(=O)n2[nH]1 | 1 | 0 | 0 | + | 98 | -4 | 0
SMILES | aDG glyco act | MPTP block | H9c2 protect | SUMO Mot1 rescue | Yeast superoxide | FAS TE block | Yeast Mot1 SUMO
CC(C)(C)OC(=O)C[C@@H]1C/C=C\C[C@@H](CC(=O)N(CCO)Cc2ccccc2)C(=O)NC[C@@H](c2ccccc2)OC1=O | 0 | 1 | 16 | 4 | 112 | -11 | x
O=C(CNCc1ccccn1)N1CCc2ccccc2C1 | 0 | 1 | 2 | 8 | 96 | -6 | x
CC(OC(=O)/C=C/c1ccc2ccccc2n1)C(=O)NCc1ccccc1 (stereo not given) | 0 | -1 | -13 | 12 | 107 | -4 | x
CC(C)NC(=O)CN1C(=O)c2cccc3cccc1c23 | 0 | 1 | 7 | 20 | 109 | -5 | x
Cc1cc2cc(C#N)c(N3CCOCC3)nc2cc1Cl | 0 | 3 | -5 | -8 | 95 | 9 | x
Cn1c(-c2ccc3c(c2)OCO3)cnc1NC(=O)CCC(=O)NCCc1ccccc1 | 0 | -2 | -3 | 676* | 104 | -4 | -1
Cc1nn(-c2ccccc2)c(C)c1C(=O)OC(C)C(=O)NC1CCCCC1 (stereo not given) | 0 | 3 | -6 | 14 | 120 | -1 | x
Cc1ccc(N(O)C(C)(C)C)cc1 | 0 | -1 | -3 | x | x | -4 | x
c1ccc(-c2ccccc2-c2nc(-c3ccncc3)no2)cc1 | 1 | 1 | 14 | 6 | 101 | 8 | x
O=C(Nc1nc2ccsc2c(=O)s1)c1ccc(Cl)cc1 | 0 | 3 | 1 | -13 | 95 | 0 | x
CCOCCn1c(-c2ccc(OC)cc2)nc2ccccc21 | 0 | -2 | -6 | 477* | 91 | 3 | 0
O=C(CSc1ccc2nnc(CCNC(=O)c3ccccc3)n2n1)NCCc1ccccc1 | 0 | -1 | 2 | -10 | 83 | -5 | x
COc1ccc(NS(=O)(=O)c2ccc(C)cc2)c([N+](=O)[O-])c1 | 0 | 2 | -3 | 399 | 87 | 1 | x
CC(=O)Nc1cc(-c2ccncc2)cn2c(-c3ccccc3)cnc12 | 0 | 0 | 11 | x | x | -2 | x
COc1ccc(N=C2SC(C(=O)O)CC(=O)N2Cc2ccc(OC)c(OC)c2)cc1 (stereo not given) | 0 | -2 | -1 | 529* | 101 | -6 | 1
C/C(=N/OCO/N=C(\C)c1ccccc1)c1ccccc1 | 0 | 0 | -1 | 640* | 105 | 19 | 0
CC(=O)CSc1ncnc2sc3c(c12)CCCC3 | 0 | 0 | 2 | 712* | 94 | 2 | 0
CCCC(=O)OCCNc1cc(SCc2ccco2)c2nonc2c1[N+](=O)[O-] | 0 | 0 | 14 | 13 | 114 | 25 | x
